{"source": "the supplement of paper PMC8728848", "binders": {"B1": {"name": "PNA (Arachis hypogaea), P02872 (protein)", "chain": "MKPFCVFLTFFLLLAASSKKVDSAETVSFNFNSFSEGNPAINFQGDVTVLSNGNIQLTNLNKVNSVGRVLYAMPVRIWSSATGNVASFLTSFSFEMKDIKDYDPADGIIFFIAPEDTQIPAGSIGGGTLGVSDTKGAGHFVGVEFDTYSNSEYNDPPTDHVGIDVNSVDSVKTVPWNSVSGAVVKVTVIYDSSTKTLSVAVTNDNGDITTIAQVVDLKAKLPERVKFGFSASGSLGGRQIHLIRSWSFTSTLITTTRRSIDNNEKKIMNMASA"}}, "assay_in_all_cases": "glycan array binding signal (z-score within array); higher = stronger binding", "conditions_in_all_cases": "glycan notation: IUPAC condensed, linker removed", "key": {"[1]": {"target": "Fuc(a1-2)Gal(b1-3)[Fuc(a1-4)]GlcNAc(b1-3)[Gal(b1-4)GlcNAc(b1-6)]Gal(b1-4)Glc", "summary_of_the_method": "(§1)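 Columns mapping to the same glycan were averaged after glycan names were converted to IUPAC-condensed notation. The data come from 3228 arrays in the Consortium for Functional Glycomics database, limited to those with an available protein sequence. Binding is reported as a within-array Z-score averaged across arrays of one protein sequence and across linkers.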"}, "[2]": {"target": "Fuc(a1-2)Gal(b1-4)GlcNAc(b1-2)Man(a1-3)[Fuc(a1-2)Gal(b1-4)GlcNAc(b1-2)Man(a1-6)]Man(b1-4)GlcNAc(b1-4)GlcNAc", "summary_of_the_method": "as §1"}, "[3]": {"target": "Fuc(a1-2)Gal(b1-4)GlcNAc(b1-3)Gal(b1-4)GlcNAc", "summary_of_the_method": "as §1"}, "[4]": {"target": "Fuc(a1-2)Gal3S(b1-4)GlcNAc", "summary_of_the_method": "as §1"}, "[5]": {"target": "Fuc(a1-2)[Gal(a1-3)]Gal(b1-4)[Fuc(a1-3)]Glc", "summary_of_the_method": "as §1"}, "[6]": {"target": "Fuc(a1-2)[GalNAc(a1-3)]Gal(b1-4)GlcNAc(b1-3)GalNAc", "summary_of_the_method": "as §1"}, "[7]": {"target": "Fuc(a1-3)[3dGal(b1-4)]Glc", "summary_of_the_method": "as §1"}, "[8]": {"target": "Fuc(a1-3)[Gal(b1-4)]GlcNAc(b1-2)Man(a1-3)[Fuc(a1-3)[Gal(b1-4)]GlcNAc(b1-2)Man(a1-6)]Man(b1-4)GlcNAc(b1-4)GlcNAc", "summary_of_the_method": "as §1"}, "[9]": {"target": "Fuc(a1-3)[Gal(b1-4)]GlcNAc(b1-2)Man(a1-3)[Fuc(a1-3)[Gal(b1-4)]GlcNAc(b1-2)Man(a1-6)]Man(b1-4)GlcNAc(b1-4)[Fuc(a1-6)]GlcNAc", "summary_of_the_method": "as §1"}, "[10]": {"target": "Fuc(a1-3)[Gal3S(b1-4)]Glc", "summary_of_the_method": "as §1"}, "[11]": {"target": "Fuc(a1-6)GlcNAc", "summary_of_the_method": "as §1"}, "[12]": {"target": "Gal(a1-2)Gal", "summary_of_the_method": "as §1"}, "[13]": {"target": "Gal(a1-3)Gal(b1-4)GlcNAc(b1-2)Man", "summary_of_the_method": "as §1"}, "[14]": {"target": "Gal(b1-3)Gal(b1-4)GlcNAc", "summary_of_the_method": "as §1"}, "[15]": {"target": "Gal(b1-3)GalNAc(a1-3)[Fuc(a1-2)]Gal(b1-4)Glc", "summary_of_the_method": "as §1"}, "[16]": {"target": "Gal(b1-3)GalNAc(a1-3)[Fuc(a1-2)]Gal(b1-4)GlcNAc", "summary_of_the_method": "as §1"}, "[17]": {"target": "Gal(b1-3)GalNAc(b1-3)Gal", "summary_of_the_method": "as §1"}, "[18]": {"target": "Gal(b1-3)GalNAc(b1-3)Gal(a1-4)Gal(b1-4)Glc", "summary_of_the_method": "as §1"}, "[19]": {"target": "Gal(b1-3)GalNAc(b1-4)Gal(b1-4)Glc", "summary_of_the_method": "as §1"}, "[20]": {"target": "Gal(b1-3)GalNAc(b1-4)Gal3S(b1-4)Glc", "summary_of_the_method": "as §1"}, "[21]": {"target": "Gal(b1-3)GalNAc(b1-4)[Neu5Ac(a2-3)]Gal(b1-4)Glc", "summary_of_the_method": "as §1"}, "[22]": {"target": "Gal(b1-3)GalNAc(b1-4)[Neu5Gc(a2-3)]Gal(b1-4)Glc", "summary_of_the_method": "as §1"}, "[23]": {"target": "Gal(b1-3)GlcNAc(b1-3)Gal(b1-4)Glc", "summary_of_the_method": "as §1"}, "[24]": {"target": "Gal(b1-3)[GlcNAc(b1-6)]GalNAc", "summary_of_the_method": "as §1"}, "[25]": {"target": "Gal(b1-4)GlcNAc(b1-2)Man(a1-3)[GlcNAc(b1-4)][Gal(b1-4)GlcNAc(b1-2)Man(a1-6)]Man(b1-4)GlcNAc(b1-4)GlcNAc", "summary_of_the_method": "as §1"}, "[26]": {"target": "Gal(b1-4)GlcNAc(b1-2)Man(a1-6)Man(b1-4)GlcNAc(b1-4)GlcNAc", "summary_of_the_method": "as §1"}, "[27]": {"target": "Gal(b1-4)GlcNAc(b1-2)[Gal(b1-4)GlcNAc(b1-4)]Man(a1-3)[Gal(b1-4)GlcNAc(b1-2)Man(a1-6)]Man(b1-4)GlcNAc(b1-4)GlcNAc", "summary_of_the_method": "as §1"}, "[28]": {"target": "Gal(b1-4)GlcNAc(b1-2)[Gal(b1-4)GlcNAc(b1-6)]Man(a1-6)[Gal(b1-4)GlcNAc(b1-2)Man(a1-3)]Man(b1-4)GlcNAc(b1-4)[Fuc(a1-6)]GlcNAc", "summary_of_the_method": "as §1"}, "[29]": {"target": "Gal(b1-4)GlcNAc(b1-3)Fuc", "summary_of_the_method": "as §1"}, "[30]": {"target": "Gal(b1-4)GlcNAc(b1-3)[Fuc(a1-3)GlcNAc(b1-6)]Gal(b1-4)Glc", "summary_of_the_method": "as §1"}, "[31]": {"target": "Gal(b1-4)GlcNAc(b1-3)[Gal(b1-4)GlcNAc(b1-6)]Gal(b1-4)GlcNAc", "summary_of_the_method": "as §1"}, "[32]": {"target": "Gal(b1-4)GlcNAc(b1-3)[Gal(b1-4)GlcNAc(b1-6)]Gal(b1-4)GlcNAc(b1-3)[Gal(b1-4)GlcNAc(b1-6)]Gal(b1-4)GlcNAc(b1-3)[Gal(b1-4)GlcNAc(b1-6)]Gal(b1-4)GlcNAc(b1-3)[Gal(b1-4)GlcNAc(b1-6)]Gal(b1-4)GlcNAc(b1-3)Gal(b1-4)Glc", "summary_of_the_method": "as §1"}, "[33]": {"target": "Gal(b1-4)GlcNAc(b1-6)[Gal(b1-3)]GalNAc", "summary_of_the_method": "as §1"}, "[34]": {"target": "Gal3S(b1-4)[Fuc(a1-3)]Glc", "summary_of_the_method": "as §1"}, "[35]": {"target": "Gal6S(b1-3)GlcNAc6S", "summary_of_the_method": "as §1"}, "[36]": {"target": "Gal6S(b1-4)Glc", "summary_of_the_method": "as §1"}, "[37]": {"target": "GalNAc(b1-3)Gal(a1-4)Gal(b1-4)GlcNAc", "summary_of_the_method": "as §1"}, "[38]": {"target": "GalNAc(b1-4)Gal3S(b1-4)Glc", "summary_of_the_method": "as §1"}, "[39]": {"target": "Glc(a1-2)Glc", "summary_of_the_method": "as §1"}}, "note": "The sample as a whole holds a higher share of the strongest signals than the screen did."}
{"binder": "B1", "values": [{"measurement": "glycan array binding signal (z-score)", "setting": "[1]", "value": -0.127}, {"measurement": "glycan array binding signal (z-score)", "setting": "[2]", "value": -0.116}, {"measurement": "glycan array binding signal (z-score)", "setting": "[3]", "value": -0.144}, {"measurement": "glycan array binding signal (z-score)", "setting": "[4]", "value": -0.183}, {"measurement": "glycan array binding signal (z-score)", "setting": "[5]", "value": -0.09}, {"measurement": "glycan array binding signal (z-score)", "setting": "[6]", "value": -0.177}, {"measurement": "glycan array binding signal (z-score)", "setting": "[7]", "value": -0.195}, {"measurement": "glycan array binding signal (z-score)", "setting": "[8]", "value": -0.106}, {"measurement": "glycan array binding signal (z-score)", "setting": "[9]", "value": -0.162}, {"measurement": "glycan array binding signal (z-score)", "setting": "[10]", "value": -0.195}, {"measurement": "glycan array binding signal (z-score)", "setting": "[11]", "value": -0.195}, {"measurement": "glycan array binding signal (z-score)", "setting": "[12]", "value": -0.169}, {"measurement": "glycan array binding signal (z-score)", "setting": "[13]", "value": -0.115}, {"measurement": "glycan array binding signal (z-score)", "setting": "[14]", "value": -0.001}, {"measurement": "glycan array binding signal (z-score)", "setting": "[15]", "value": 6}, {"measurement": "glycan array binding signal (z-score)", "setting": "[16]", "value": 8.53}, {"measurement": "glycan array binding signal (z-score)", "setting": "[17]", "value": 5.33}, {"measurement": "glycan array binding signal (z-score)", "setting": "[18]", "value": 3.33}, {"measurement": "glycan array binding signal (z-score)", "setting": "[19]", "value": 7.85}, {"measurement": "glycan array binding signal (z-score)", "setting": "[20]", "value": 9.11}, {"measurement": "glycan array binding signal (z-score)", "setting": "[21]", "value": 3.91}, {"measurement": "glycan array binding signal (z-score)", "setting": "[22]", "value": 4.74}, {"measurement": "glycan array binding signal (z-score)", "setting": "[23]", "value": 0.203}, {"measurement": "glycan array binding signal (z-score)", "setting": "[24]", "value": 3.79}, {"measurement": "glycan array binding signal (z-score)", "setting": "[25]", "value": -0.309}, {"measurement": "glycan array binding signal (z-score)", "setting": "[26]", "value": -0.171}, {"measurement": "glycan array binding signal (z-score)", "setting": "[27]", "value": -0.118}, {"measurement": "glycan array binding signal (z-score)", "setting": "[28]", "value": -0.186}, {"measurement": "glycan array binding signal (z-score)", "setting": "[29]", "value": -0.195}, {"measurement": "glycan array binding signal (z-score)", "setting": "[30]", "value": -0.247}, {"measurement": "glycan array binding signal (z-score)", "setting": "[31]", "value": -0.153}, {"measurement": "glycan array binding signal (z-score)", "setting": "[32]", "value": 4.16}, {"measurement": "glycan array binding signal (z-score)", "setting": "[33]", "value": 5.42}, {"measurement": "glycan array binding signal (z-score)", "setting": "[34]", "value": -0.222}, {"measurement": "glycan array binding signal (z-score)", "setting": "[35]", "value": -0.244}, {"measurement": "glycan array binding signal (z-score)", "setting": "[36]", "value": -0.174}, {"measurement": "glycan array binding signal (z-score)", "setting": "[37]", "value": -0.197}, {"measurement": "glycan array binding signal (z-score)", "setting": "[38]", "value": -0.195}, {"measurement": "glycan array binding signal (z-score)", "setting": "[39]", "value": -0.195}]}
